pAkt inh = HTS Assay for Inhibitors of Akt Phophorylation: Primary Screen; AID 651550, 2012; actives 0.32% (n = 360,000); activity change, % for hits at 50 µM; Neuro2A IGF-stimulated pAkt S473 HTRF, 20 min; stronger effect = lower value; in the data active means activity change below about -80%; inconclusive means mostly about -51% to -80%; further: on the % scale 0 is the no-effect control and ±100 the full control effect
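Single-point screen (50 µM final compound) in Neuro2A cells stimulated 20 min with 6 nM IGF at 37 deg C. After lysis, Ser473-phosphorylated Akt read by HTRF (ex 330 nm, em 615/665 nm) as the 665/615 ratio.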
gsp antag = qHTS for Antagonists of gsp, the Etiologic Mutation Responsible for Fibrous Dysplasia/McCune-Albright Syndrome: qHTS. Potency, µM (doses to about 76.9 µM), for inactives: top-dose activity change, negative = inhibition, actives largely listed as inhibitors. actives 0.4% (n = 340,000). gsp-mutant cells, cAMP HTRF, 30 min. AID 624288, 2012; calls by dose curve; cell line not stated here;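 further: intracellular cAMP measured with PDE inhibitor Ro 20-1724 present during compound exposure; potency means the concentration at half of the fitted maximal effect; on the % scale 0 is the no-effect control and ±100 the full control effect; nearly all actives have a fitted effect of over 65% in size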
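Cells, 2000/well, grown 16–24 h in DMEM 10% FBS with 0.5 mg/ml G418, then compounds plus […] (300 uM addition stock), 30 min at 37C. cAMP read by HTRF (cAMP-d2 and anti-cAMP antibody-K in lysis buffer) after 30 min RT.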
gsp agonist = qHTS for Agonist of gsp, the Etiologic Mutation Responsible for Fibrous Dysplasia/McCune-Albright Syndrome: qHTS; gsp mutant cells, cAMP HTRF, 30 min; Potency, µM (doses to about 76.9 µM), without a hit: top-dose activation (cAMP increase), most hits filed as activators; actives 0.13% (n = 340,000); AID 624287, 2012; active means well fitted activation curve with a large enough effect; inconclusive means small, poorly fitted or top-dose-only effect, or another doubt; inactive means no such curve, though single readings can be large or run the other way; cell line not stated here;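 further: phosphodiesterase inhibitor Ro 20-1724 added with compounds to block cAMP breakdown; potency means the concentration at half of the fitted maximal effect; nearly all actives have a fitted effect of over 60% in size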
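Cells stably selected in G418 were plated at 2000/well, grown 16-24 hr, then given compounds in DMSO with the PDE inhibitor […] (300 uM solution added) for 30 min at 37C; cAMP was read by HTRF.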
RXFP1 agonist = qHTS Assay for Agonists of the Relaxin Receptor RXFP1; HEK293T-RXFP1 cAMP TR-FRET, 30 min; response scale: percent of porcine relaxin response, buffer zero; actives 0.3% (n = 370,000); AID 2676, 2010; Potency, µM (highest dose often 57.5 µM), for inactives: at the highest dose activation, usual class: activators; Relaxin receptor 1 (Homo sapiens), Q9HBX9; active means well fitted activation curve with a large enough effect; inconclusive means small, poorly fitted or top-dose-only effect; further: potency means the concentration at half of the fitted maximal effect; on the % scale 0 is the no-effect control and ±100 the full control effect; nearly all actives have a fitted effect of over 60% in size
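Agonist response is measured as cAMP accumulation in an RXFP1-transfected HEK293T line under PDE4 inhibition. Values are scaled between buffer-only and 29 nM porcine relaxin, and EC50s come from standard Hill equation fits.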
RXFP1 antag = qHTS Assay for Antagonists of the Relaxin Receptor RXFP1; actives 0.59% (n = 350,000); activity change, negative = inhibition, % at 57.5 µM; Relaxin receptor 1 (Homo sapiens), Q9HBX9; HEK293-RXFP1, relaxin-stimulated cAMP HTRF, 30 min; stronger effect = lower value; AID 1259400, 2018;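 active means activity change of -60% or lower, but not beyond a set lower limit; inconclusive means change between -60% and -40%, or beyond the set limit; inactive means change above -40%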; further: on the % scale 0 is the no-effect control and ±100 the full control effect
ClpP mod = qHTS Assay for Activators of ClpP; purified B. subtilis ClpP, FRET peptide cleavage, 20 min; Potency, µM (series often up to 57.5 µM), without a hit: top-dose activity change, negative = active; AID 651965, 2013; actives 1.9% (n = 340,000); active means well fitted falling curve with a large enough effect; inconclusive means small, poorly fitted or top-dose-only effect; inactive means no such curve, though single readings can be large or run the other way; further: potency means the concentration at half of the fitted maximal effect; the source files actives as falling curves though it sought activators and does not explain the sign; nearly all actives have a fitted effect of over 65% in size
Target sequence (P80244 whole entry, looked up): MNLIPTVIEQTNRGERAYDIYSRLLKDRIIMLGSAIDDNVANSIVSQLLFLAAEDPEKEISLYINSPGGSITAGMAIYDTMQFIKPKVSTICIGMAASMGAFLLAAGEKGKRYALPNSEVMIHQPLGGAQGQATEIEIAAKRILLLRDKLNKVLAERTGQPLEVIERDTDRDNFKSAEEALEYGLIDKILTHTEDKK
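Purified B. subtilis ClpP, 10 microg/mL final in Tris/HCl pH8 with KCl, BSA, glycerol and Tween-20, cleaved an Abz/nitrotyrosine-quenched decapeptide. Fluorescence (ex 320, em 430) was read at 0 and 20 min at room temperature. Delta was normalized to 5.8 microM ADEP and DMSO/no-enzyme controls.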
The depositor's hits bear a star; i = inactive; ? = inconclusive; . = no result shown; [ ] = remark or other dose. Rows were chosen to be rich in hits. Some 2.7% of all compounds tested hit in one or more screens of this group.

SMILES	pAkt inh	gsp antag	gsp agonist	RXFP1 agonist	RXFP1 antag	ClpP mod
C=C(C)COc1ccc(-c2nc(N)ncc2Oc2ccc(OC)cc2)c(O)c1	i	-2.0%	-1.3%	4.0%	-8.5	25.1µM*
Cc1ccc(C(=O)O)cc1NC(=O)c1cccs1	i	1.1%	-6.5%	-0.4%	-2.4	-0.4%
CCOc1nc(NC(=O)NS(=O)(=O)c2cccc(Cl)c2)nc(-c2ccccc2)n1	i	7.4%	1.2%	3.0%	4.1	28.2µM*
CCN(CC)CCNC(=O)c1ccc2c(c1)NC(=O)C(CS(=O)(=O)Cc1ccc(F)cc1Cl)N2 (configuration not stated)	.	.	.	-1.4%	-7.8	28.2µM*
Cc1cccc(OCC(=O)Nc2ccccc2C(=O)OCc2cc(=O)n3nc(C)sc3n2)c1	.	.	.	2.8%	16.2	11.6%
CCc1nc2ccc(C(=O)NCc3ccc4c(c3)OCO4)cn2c1N(CC)CCOC	i	.	.	.	.	-1.3%
O=C(NNC(=O)c1ccccc1O)c1ccc(Cl)c(S(=O)(=O)N2CCc3ccccc32)c1	i	?	-6.8%[15.4 µM]	0.0%	-72.8*	.
O=C(CSCc1c(Cl)cccc1Cl)Nc1ccc2c(c1)OCCO2	i	-7.1%	?	-1.2%	-0.5	15.8µM*
CCCCOC(=O)CSCC(=O)N1N=C(c2cccs2)CC1c1ccc(F)cc1 (configuration not stated)	i	-20.4%	-11.9%	0.4%	22.8	14.1µM*
Nc1c(C(O)(C(F)(F)F)C(F)(F)F)ccc2ccccc12	i	-11.9%	12.8%	4.8%	?	28.2µM*
COC(=O)c1ccc(Cl)c(NC(=O)C2CCN(S(=O)(=O)Cc3ccccc3)CC2)c1	.	.	.	-4.9%	-1.9	-1.4%
O=C(CS(=O)CC(=O)Nc1ccc(Cl)cc1)NCC1OCCc2ccccc21 (configuration not stated)	i	-7.7%	1.8%[15.4 µM]	1.1%	0.9	11.2µM*
COc1ccc(CNC(=O)c2cnc3sc(N4CCCC4)nn3c2=O)c(OC)c1	.	.	.	4.8%	-2.6	-7.9%
Cc1cc(OCC(C)C)ccc1/C(O)=C1/C(=O)C(=O)N(Cc2cccnc2)C1c1ccncc1 (configuration not stated)	i	14.1%	5.62µM*	?	23.1	-0.4%
CC(C)(CNC(=O)c1ccc([N+](=O)[O-])c(Cl)c1)CNC(=O)c1ccc([N+](=O)[O-])c(Cl)c1	i	?	-0.3%	-2.3%	-10.1	15.8µM*
O=C(CSc1nc2ccsc2c(=O)n1CC1CCC(C(=O)O)CC1)c1ccc(Cl)cc1 (configuration not stated)	i	22.4µM*	5.0%[15.4 µM]	3.0%	-17.3	-0.4%
O=C(NCc1ccc(F)cc1)c1cc(C2CCCN(C(=O)CCCc3ccccc3)C2)on1 (configuration not stated)	i	.	.	.	.	0.0%
COc1ccccc1/C=C/C(=O)c1c2c(c(C)[nH]c1=O)CCCC2	i	50.1µM*	24.7%	-1.0%	1.3	0.0%
C=CCSc1nnc2c(n1)OC(c1c(C)[nH]n(-c3ccccc3)c1=O)Nc1ccccc1-2 (configuration not stated)	i	25.1µM*	9.4%	-0.6%	8.0	0.8%
COc1ccc(-n2c(=S)[nH]c3cc(C(=O)Nc4ccccc4OC)ccc3c2=O)c(OC)c1	i	28.2µM*	3.8%[15.4 µM]	-1.2%	-18.7	.
NS(=O)(=O)c1cc(C(=O)NN2C[C@H]3[C@H]4CCC(C4)[C@H]3C2)ccc1Cl	.	.	.	.	-7.0	.
Cc1ccc(CNC(=O)c2cc(C3CC3)nc3c2c(C)nn3-c2cccc(Cl)c2C)cc1	.	.	.	0.2%	2.8	?
CCOC(=O)C1CCN(C(=O)Nc2ccc3snnc3c2)CC1	i	-4.3%	?	-0.3%	-0.4	-11.9%
Cc1ccc(NC(=O)c2cccnc2C(=O)O)nc1	i	11.6%	16.3%	0.8%	-2.5	.
CC(C)C(=O)N1CCN(c2nc(-c3ccccc3)c3c(c2C#N)CCCC3)CC1	i	-10.1%	15.8%	4.4%	9.4	28.2µM*
SMILES	pAkt inh	gsp antag	gsp agonist	RXFP1 agonist	RXFP1 antag	ClpP mod
CCOC(=O)CNC(=O)CSc1nc2c(C)cccc2cc1CC	i	8.1%	?	14.1µM*	15.2	.
OCC1OC(n2cnc3c(=S)nc[nH]c32)C(O)C1O (configuration not stated)	.	.	.	.	.	0.5%
Cc1nc(N2CCN(c3ccccc3O)CC2)c2c(-c3ccccc3)csc2n1	i	-15.0%	5.1%	-0.2%	-4.6	.
CCOc1ccc(/C=N/NC(=O)Cc2ccccc2)cc1CN1CC2CC(C1)c1cccc(=O)n1C2 (configuration not stated)	i	35.5µM*	.	2.0%	.	-0.2%
O=C(Nc1ccc(-c2nnc(-c3ccco3)o2)cc1)C(c1ccccc1)c1ccccc1	.	3.4%	-22.8%	2.6%	-0.6	28.2µM*
Cc1ccc(-n2nc3c(=O)n(CC(=O)NCCC4=CCCCC4)nc(C)c3c2C)cc1	.	-8.7%	0.3%	8.2%	-102.5*	1.0%
O=C(Nc1ccc(-n2cccc2)cc1)C1CC1	i	11.2µM*	-2.3%[15.4 µM]	-1.4%	0.7	.
Cc1ccc(-n2nc(CO)c(C(=O)NCC(c3ccccc3)c3ccccc3)n2)cc1	.	.	.	-0.8%	-12.3	-10.8%
Cc1[nH]nc2c1C(c1cccc(O)c1)C1=C(CC(C)(C)CC1=O)N2 (configuration not stated)	i	1.6%	11.8%	8.0%	-0.8	28.2µM*
N#Cc1nc(-c2ccccc2F)oc1NC1CCCCC1	i	-15.8%	8.1%	4.5%	-60.1*	4.6%
COc1ccc(NS(=O)(=O)c2ccc(S(=O)(=O)N3CCOCC3)cc2)cc1	i	-28.8%	-4.8%[15.4 µM]	-2.5%	-19.3	15.8µM*
COc1cc(OC)c(/C=C/c2nccc3ccccc23)c(OC)c1	.	.	.	.	.	-6.7%
Oc1ccc(-c2cn3cc(C(F)(F)F)ccc3n2)cc1	i	16.2%	-14.5%[15.4 µM]	0.2%	-4.7	28.2µM*
CCOC(=O)C1=C(C)NC2=C(C(=O)CCC2)C1c1cccnc1 (configuration not stated)	i	6.2%	-29.7%	2.0%	-13.3	?
O=C(COC(=O)c1ccc(NS(=O)(=O)c2cccs2)cc1)Nc1nc2c(F)c(F)c(F)cc2s1	i	-16.2%	13.2%[15.4 µM]	2.5%	-61.5*	.
COc1ccc(-c2c(-c3ccccc3OC)sc3ccccc23)cc1OC	i	-6.7%	17.6%	3.0%	.	28.2µM*
CC(C)(C)c1ccc2c(c1)OC(C(=O)N/N=C\c1ccccn1)CO2 (configuration not stated)	i	3.4%	-45.6%	-2.0%	-61.3*	-1.9%
CC(C)(C)c1ccc2c(c1)OC(C(=O)N/N=C\c1ccc(-c3cccc(C(=O)O)c3)o1)CO2 (configuration not stated)	i	-24.5%	10.6%	3.9%	-74.5*	.
Cc1ccc(Cn2nc(C)c(NC(=O)c3nn(C)cc3Cl)c2C)cc1	i	-2.8%	23.6%	0.4%	-0.6	-4.1%
Cc1ccc(N2C(=O)c3n[nH]c(C)c3C2c2ccc(C(C)C)cc2)cc1 (configuration not stated)	.	.	.	2.1%	.	1.0%
Cc1cccc(Cn2c(-c3ccc[nH]c3=O)nc3ccccc32)c1	i	9.4%	-2.8%	1.6%	5.6	4.6%

Source: PubChem
